Experimental data as given in the supplement of paper PMC7726561.
Over roughly 1,100 sequences, “thermal melting temperature (Tm) of peptide-HLA complex” has its median near 58; the lowest 2% begin near 42. Many of the other results were omitted from the sample, so the lowest values are more common in it than they were.

Biological target: HLA-A*02:01
Experiment: thermal melting temperature (Tm) of peptide-HLA complex; higher = more thermostable pHLA complex
Settings: C1R-A*02:01
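Note: lysates heated 10 min at 37–73 °C, complexes pulled down with pan-HLA I antibody, peptide signal by DIA-MS relative to 37 °C, Tm where half the complex is unfolded.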

Row | Sequence | thermal melting temperature
1 | VLDEEIAKA | 40.7 °C
2 | LLAILPEAARA | 60 °C
3 | FLEPVNPRL | 55.3 °C
4 | VLLESEQFL | 56.7 °C
5 | TLFPGKVHSL | 55.8 °C
6 | ALLKDSIVQL | 40.9 °C
7 | FMFDEKLVTV | 58.5 °C
8 | SLDPHAQVAV | 48.9 °C
9 | ILLEHGADPNL | 51.4 °C
10 | YLPDIIKDQKA | 55.4 °C
11 | KLMDPGSLPPL | 57.3 °C
12 | SILSEVQQA | 53.3 °C
13 | GLIDGRLTI | 54 °C
14 | SLLQTLYKV | 63.6 °C
15 | QLLETLNQL | 41.4 °C
16 | FMQHDVQEL | 41.6 °C
17 | TLFPVRLLV | 55.8 °C
18 | VLGPKIEAV | 55.5 °C
19 | QLQGYLRSV | 57.7 °C
20 | KLMNVDPDSV | 53.8 °C

Row | Sequence | thermal melting temperature
21 | VLADALKSI | 58.9 °C
22 | ALANGVSRI | 55.8 °C
23 | RQIEYYFSV | 61.3 °C
24 | FILANEHNV | 40.8 °C
25 | MLDDRAYLV | 61.5 °C
26 | SLDAKEIYL | 50.5 °C
27 | QLLPSIPQL | 53.7 °C
28 | LMGPVVHEV | 46.4 °C
29 | ALGPGVPHI | 58 °C
30 | RLYQGINQL | 55.9 °C
31 | ALLSGLREA | 62.6 °C
32 | VVWGTVIRV | 58.5 °C
33 | SLLDGVVEKL | 55.5 °C
34 | RLDEAFDFV | 57 °C
35 | KLNATNIEL | 51.5 °C
36 | TTLEQPPSV | 50.3 °C
37 | LLPSEGIVHL | 41.3 °C
38 | RLGGIPVGV | 55.9 °C
39 | KLQDQIFNL | 56 °C
40 | YIYDKDMEII | 57.2 °C

Row | Sequence | thermal melting temperature
41 | YPSEFATYL | 56.5 °C
42 | IIMLEALERV | 46.6 °C
43 | FLPDPSALQNL | 55 °C
44 | TLIDLPGITRV | 56.9 °C
45 | FLLEQEKTQAL | 59 °C
46 | KVLEVTEEFGV | 62.6 °C
47 | SLLENIAKA | 60.6 °C
48 | KLDQVIIHV | 60.5 °C
49 | TLDEYTTRV | 52.2 °C
50 | ALSKEGIVAL | 59.5 °C
51 | ALDRDNFEL | 47.8 °C
52 | GMDRYLIYV | 60.9 °C
53 | MTDPIRILV | 41.9 °C
54 | SLQEEIAKL | 53.4 °C
55 | QLTNVILHL | 58.7 °C
56 | SLAGGLDDMKA | 45.1 °C
57 | SLDTQPKKV | 40.4 °C
58 | ALMPVLNQV | 58.7 °C
